# Tests used:
# Test in all cases: DAPPL (digital affinity profiling via proximity ligation, sequencing); 10 mM Tris-HCl pH 7.5, 50 mM NaCl, 1 mM DTT, 4% glycerol, room temperature, 30 min; GST-TFs on glutathione beads, 16-mer random dsDNA library, 0.1% formaldehyde crosslink after washing; high values mean tight binding
# FEV = target: T1, FEV (Homo sapiens, UniProt Q99581 1-238); settings: protein: recombinant; tags: N-terminal GST; dsDNA, one strand shown
# T1 sequence: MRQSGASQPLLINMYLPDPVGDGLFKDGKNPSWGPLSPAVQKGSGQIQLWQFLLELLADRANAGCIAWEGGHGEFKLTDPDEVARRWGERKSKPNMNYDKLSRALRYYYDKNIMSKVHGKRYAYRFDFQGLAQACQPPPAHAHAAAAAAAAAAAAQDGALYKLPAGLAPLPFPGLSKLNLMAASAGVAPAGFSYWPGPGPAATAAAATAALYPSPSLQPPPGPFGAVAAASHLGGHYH
# Summary of the method: (§1)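 Beads coated with glutathione captured GST-fused human transcription factors that had been expressed in yeast, and the factors were then given DNA barcodes and pooled with a tag-only sample. The pools were incubated with 200 nmole of a random double-stranded 16-mer DNA library in Tris/NaCl/DTT/glycerol buffer for 30 min at room temperature, washed, crosslinked with 0.1% formaldehyde and proximity-ligated with BsaI/T4 ligase at 37 °C for 1 h. PCR amplification and Illumina NextSeq500 sequencing came last. Binding signal is each hexamer's read frequency for a factor divided by its frequency for the tag-only sample.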
# ETV5 = ETV5 (Homo sapiens, UniProt P41161 1-510); settings: protein: recombinant; tags: N-terminal GST; dsDNA, one strand shown
# Chain of ETV5 (P41161 whole entry): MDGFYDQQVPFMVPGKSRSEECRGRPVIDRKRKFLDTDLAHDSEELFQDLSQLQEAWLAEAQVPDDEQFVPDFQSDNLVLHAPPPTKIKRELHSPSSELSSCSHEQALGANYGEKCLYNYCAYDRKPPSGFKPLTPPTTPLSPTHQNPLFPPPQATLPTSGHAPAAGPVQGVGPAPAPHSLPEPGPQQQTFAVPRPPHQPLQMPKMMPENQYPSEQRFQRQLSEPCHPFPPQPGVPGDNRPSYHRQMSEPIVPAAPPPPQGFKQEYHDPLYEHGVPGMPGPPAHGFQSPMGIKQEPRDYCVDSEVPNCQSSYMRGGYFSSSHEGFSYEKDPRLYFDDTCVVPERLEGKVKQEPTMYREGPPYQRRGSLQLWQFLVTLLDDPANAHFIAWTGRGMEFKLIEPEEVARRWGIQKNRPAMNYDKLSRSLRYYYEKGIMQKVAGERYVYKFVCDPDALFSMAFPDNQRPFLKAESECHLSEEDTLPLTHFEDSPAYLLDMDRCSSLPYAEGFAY
# Summary of the method: as §1
# HSF1 = HSF1 (Homo sapiens, UniProt Q00613 1-529); settings: protein: recombinant; tags: N-terminal GST; chain copies: 3; dsDNA, one strand shown
# Chain of HSF1 (Q00613 whole entry): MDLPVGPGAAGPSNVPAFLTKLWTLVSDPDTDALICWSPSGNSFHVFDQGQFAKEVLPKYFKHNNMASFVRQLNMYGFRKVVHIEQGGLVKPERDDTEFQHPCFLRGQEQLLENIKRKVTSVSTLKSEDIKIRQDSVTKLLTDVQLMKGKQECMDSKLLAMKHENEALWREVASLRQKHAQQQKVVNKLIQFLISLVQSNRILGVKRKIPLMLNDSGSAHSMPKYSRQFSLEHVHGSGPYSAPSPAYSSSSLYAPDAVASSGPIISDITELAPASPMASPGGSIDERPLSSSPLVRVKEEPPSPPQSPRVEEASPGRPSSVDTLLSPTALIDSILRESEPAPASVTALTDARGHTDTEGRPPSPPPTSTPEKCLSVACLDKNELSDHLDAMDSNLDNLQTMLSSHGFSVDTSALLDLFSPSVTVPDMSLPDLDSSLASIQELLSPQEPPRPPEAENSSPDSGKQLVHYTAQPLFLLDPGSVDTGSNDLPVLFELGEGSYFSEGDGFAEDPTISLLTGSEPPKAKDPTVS
# Summary of the method: as §1
# SPIC = target: T2, SPIC (Homo sapiens, UniProt Q8N5J4 1-248); settings: protein: recombinant; tags: N-terminal GST; dsDNA, one strand shown
# T2 sequence: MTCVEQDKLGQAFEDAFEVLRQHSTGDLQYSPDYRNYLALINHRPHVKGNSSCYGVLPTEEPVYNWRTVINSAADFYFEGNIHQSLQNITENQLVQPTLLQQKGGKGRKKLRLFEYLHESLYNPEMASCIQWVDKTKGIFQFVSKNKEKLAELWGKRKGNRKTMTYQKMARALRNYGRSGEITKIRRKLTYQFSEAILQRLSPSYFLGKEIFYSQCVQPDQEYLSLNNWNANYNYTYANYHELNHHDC
# Summary of the method: as §1
# ELF4 = ELF4 (Homo sapiens, UniProt Q99607 1-663); settings: protein: recombinant; tags: N-terminal GST; dsDNA, one strand shown
# Chain of ELF4 (Q99607 whole entry): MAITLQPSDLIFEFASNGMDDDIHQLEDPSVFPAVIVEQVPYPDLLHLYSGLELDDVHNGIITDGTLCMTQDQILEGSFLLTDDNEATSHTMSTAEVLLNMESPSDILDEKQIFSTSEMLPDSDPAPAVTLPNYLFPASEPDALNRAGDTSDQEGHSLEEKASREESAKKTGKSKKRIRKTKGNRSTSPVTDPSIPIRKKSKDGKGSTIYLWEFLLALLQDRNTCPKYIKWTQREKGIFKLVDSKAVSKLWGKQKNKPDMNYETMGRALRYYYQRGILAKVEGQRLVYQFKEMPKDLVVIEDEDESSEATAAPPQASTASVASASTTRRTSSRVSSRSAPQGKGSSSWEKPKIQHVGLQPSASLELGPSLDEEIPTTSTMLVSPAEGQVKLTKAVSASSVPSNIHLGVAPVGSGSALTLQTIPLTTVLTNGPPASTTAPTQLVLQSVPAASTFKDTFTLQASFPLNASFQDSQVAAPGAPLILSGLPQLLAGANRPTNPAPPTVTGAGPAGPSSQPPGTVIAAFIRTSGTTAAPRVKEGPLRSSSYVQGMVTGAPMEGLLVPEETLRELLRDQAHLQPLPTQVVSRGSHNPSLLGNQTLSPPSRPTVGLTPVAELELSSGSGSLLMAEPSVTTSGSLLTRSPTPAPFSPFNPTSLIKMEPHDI
# Summary of the method: as §1
# ELK4 = target: T3, ELK4 (Homo sapiens, UniProt P28324-2 1-405); settings: protein: recombinant; tags: N-terminal GST; dsDNA, one strand shown
# T3 sequence: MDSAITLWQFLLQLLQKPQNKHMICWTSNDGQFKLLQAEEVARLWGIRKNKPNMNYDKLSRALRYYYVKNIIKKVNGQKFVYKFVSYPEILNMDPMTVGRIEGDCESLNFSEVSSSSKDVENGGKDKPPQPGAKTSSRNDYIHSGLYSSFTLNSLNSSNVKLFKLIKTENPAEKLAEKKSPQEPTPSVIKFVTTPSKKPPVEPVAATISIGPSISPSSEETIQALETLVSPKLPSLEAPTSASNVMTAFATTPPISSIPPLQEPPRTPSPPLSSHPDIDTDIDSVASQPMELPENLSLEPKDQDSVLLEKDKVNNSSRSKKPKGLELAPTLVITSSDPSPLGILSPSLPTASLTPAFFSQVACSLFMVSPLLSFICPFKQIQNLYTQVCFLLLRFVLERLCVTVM
# Summary of the method: as §1
# ETV2 = target: T4, ETV2 (Homo sapiens, UniProt O00321 1-342); settings: protein: recombinant; tags: N-terminal GST; dsDNA, one strand shown
# T4 sequence: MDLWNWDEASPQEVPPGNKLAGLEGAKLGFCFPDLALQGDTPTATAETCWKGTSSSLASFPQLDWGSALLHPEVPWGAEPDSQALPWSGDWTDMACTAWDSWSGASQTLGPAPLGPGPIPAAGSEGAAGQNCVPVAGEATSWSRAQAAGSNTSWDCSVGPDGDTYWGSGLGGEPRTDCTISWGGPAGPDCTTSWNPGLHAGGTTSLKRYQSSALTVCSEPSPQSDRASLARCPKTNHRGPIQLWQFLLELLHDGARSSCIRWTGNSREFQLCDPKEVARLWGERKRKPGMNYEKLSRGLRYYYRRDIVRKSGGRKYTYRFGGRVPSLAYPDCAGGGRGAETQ
# Summary of the method: as §1
# ELF3 = target: T5, ELF3 (Homo sapiens, UniProt P78545 1-371); settings: protein: recombinant; tags: N-terminal GST; dsDNA, one strand shown
# T5 sequence: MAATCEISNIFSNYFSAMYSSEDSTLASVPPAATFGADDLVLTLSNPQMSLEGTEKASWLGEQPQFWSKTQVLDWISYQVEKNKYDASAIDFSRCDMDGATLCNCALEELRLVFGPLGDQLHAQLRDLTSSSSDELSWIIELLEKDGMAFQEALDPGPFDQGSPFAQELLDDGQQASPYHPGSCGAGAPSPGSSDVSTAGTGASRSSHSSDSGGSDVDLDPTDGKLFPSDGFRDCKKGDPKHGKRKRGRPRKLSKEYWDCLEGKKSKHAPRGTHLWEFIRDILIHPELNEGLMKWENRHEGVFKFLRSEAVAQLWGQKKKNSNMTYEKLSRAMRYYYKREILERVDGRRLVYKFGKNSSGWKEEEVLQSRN
# Summary of the method: as §1
# CRX = CRX (Homo sapiens, UniProt O43186 1-299); settings: protein: recombinant; tags: N-terminal GST; dsDNA, one strand shown
# Chain of CRX (O43186 whole entry): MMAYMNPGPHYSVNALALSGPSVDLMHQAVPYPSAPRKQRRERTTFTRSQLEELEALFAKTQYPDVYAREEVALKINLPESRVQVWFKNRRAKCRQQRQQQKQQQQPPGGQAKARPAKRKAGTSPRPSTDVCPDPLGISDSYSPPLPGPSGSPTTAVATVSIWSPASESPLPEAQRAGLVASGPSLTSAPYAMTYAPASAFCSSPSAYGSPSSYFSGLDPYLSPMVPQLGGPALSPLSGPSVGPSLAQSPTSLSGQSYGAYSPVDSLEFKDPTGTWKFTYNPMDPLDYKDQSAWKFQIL
# Summary of the method: as §1
# ETV1 = ETV1 (Homo sapiens, UniProt P50549 1-477); settings: protein: recombinant; tags: N-terminal GST; dsDNA, one strand shown
# Chain of ETV1 (P50549 whole entry): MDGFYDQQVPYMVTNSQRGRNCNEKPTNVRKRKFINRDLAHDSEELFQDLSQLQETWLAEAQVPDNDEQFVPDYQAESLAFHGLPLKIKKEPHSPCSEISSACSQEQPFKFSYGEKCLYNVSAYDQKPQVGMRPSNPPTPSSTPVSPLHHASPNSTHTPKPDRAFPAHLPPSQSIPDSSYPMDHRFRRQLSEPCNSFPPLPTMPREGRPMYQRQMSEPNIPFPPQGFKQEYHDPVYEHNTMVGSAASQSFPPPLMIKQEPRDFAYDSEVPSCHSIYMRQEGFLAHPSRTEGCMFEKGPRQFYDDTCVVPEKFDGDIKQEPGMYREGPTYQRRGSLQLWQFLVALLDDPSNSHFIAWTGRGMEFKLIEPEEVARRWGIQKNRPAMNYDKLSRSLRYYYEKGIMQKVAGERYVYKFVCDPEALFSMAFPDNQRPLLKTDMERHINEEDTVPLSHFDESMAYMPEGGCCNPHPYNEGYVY
# Summary of the method: as §1
# ERF = target: T6, ERF (Homo sapiens, UniProt P50548 1-548); settings: protein: recombinant; tags: N-terminal GST; dsDNA, one strand shown
# T6 sequence: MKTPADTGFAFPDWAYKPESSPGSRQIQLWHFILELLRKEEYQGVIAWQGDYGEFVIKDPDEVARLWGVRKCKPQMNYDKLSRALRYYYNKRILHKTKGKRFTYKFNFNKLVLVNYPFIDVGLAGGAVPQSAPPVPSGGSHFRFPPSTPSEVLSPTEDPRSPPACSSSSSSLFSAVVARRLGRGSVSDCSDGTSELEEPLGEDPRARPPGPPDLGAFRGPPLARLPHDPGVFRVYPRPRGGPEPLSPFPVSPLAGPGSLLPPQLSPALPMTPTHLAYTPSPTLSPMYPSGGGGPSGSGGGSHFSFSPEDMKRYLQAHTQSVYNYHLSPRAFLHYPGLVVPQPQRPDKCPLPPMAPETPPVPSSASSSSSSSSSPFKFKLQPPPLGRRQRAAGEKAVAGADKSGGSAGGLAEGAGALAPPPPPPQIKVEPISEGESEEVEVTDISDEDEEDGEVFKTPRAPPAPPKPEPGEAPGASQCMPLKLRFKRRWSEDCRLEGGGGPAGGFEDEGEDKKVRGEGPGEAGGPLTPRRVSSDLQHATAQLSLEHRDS
# Summary of the method: as §1
# ETV3L = target: T7, ETV3L (Homo sapiens, UniProt Q6ZN32 1-361); settings: protein: recombinant; tags: N-terminal GST; dsDNA, one strand shown
# T7 sequence: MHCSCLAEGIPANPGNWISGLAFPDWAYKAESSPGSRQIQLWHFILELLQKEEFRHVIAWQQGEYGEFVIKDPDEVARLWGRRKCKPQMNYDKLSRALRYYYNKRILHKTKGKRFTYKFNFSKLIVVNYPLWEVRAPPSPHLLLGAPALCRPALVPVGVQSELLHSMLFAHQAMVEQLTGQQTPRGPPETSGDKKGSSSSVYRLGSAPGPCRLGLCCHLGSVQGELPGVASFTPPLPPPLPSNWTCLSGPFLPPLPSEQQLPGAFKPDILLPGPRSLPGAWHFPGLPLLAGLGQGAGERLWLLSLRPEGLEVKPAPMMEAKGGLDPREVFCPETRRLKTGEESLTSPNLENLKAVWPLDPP
# Summary of the method: as §1
# ETS2 = target: T8, ETS2 (Homo sapiens, UniProt P15036 1-469); settings: protein: recombinant; tags: N-terminal GST; dsDNA, one strand shown
# T8 sequence: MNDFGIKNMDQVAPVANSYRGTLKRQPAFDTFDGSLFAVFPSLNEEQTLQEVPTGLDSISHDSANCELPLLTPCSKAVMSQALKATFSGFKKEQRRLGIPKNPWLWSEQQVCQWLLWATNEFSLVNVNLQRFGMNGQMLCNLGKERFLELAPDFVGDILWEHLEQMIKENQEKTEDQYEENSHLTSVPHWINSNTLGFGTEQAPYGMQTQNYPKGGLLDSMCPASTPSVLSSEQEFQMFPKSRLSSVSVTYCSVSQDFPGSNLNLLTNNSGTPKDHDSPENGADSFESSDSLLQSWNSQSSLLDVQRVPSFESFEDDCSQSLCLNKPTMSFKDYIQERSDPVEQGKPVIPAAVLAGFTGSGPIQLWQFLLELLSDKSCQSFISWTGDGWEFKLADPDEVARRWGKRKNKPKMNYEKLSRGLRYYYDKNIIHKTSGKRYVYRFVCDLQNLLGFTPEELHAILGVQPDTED
# Summary of the method: as §1
# SPDEF = target: T9, SPDEF (Homo sapiens, UniProt O95238 1-335); settings: protein: recombinant; tags: N-terminal GST; dsDNA, one strand shown
# T9 sequence: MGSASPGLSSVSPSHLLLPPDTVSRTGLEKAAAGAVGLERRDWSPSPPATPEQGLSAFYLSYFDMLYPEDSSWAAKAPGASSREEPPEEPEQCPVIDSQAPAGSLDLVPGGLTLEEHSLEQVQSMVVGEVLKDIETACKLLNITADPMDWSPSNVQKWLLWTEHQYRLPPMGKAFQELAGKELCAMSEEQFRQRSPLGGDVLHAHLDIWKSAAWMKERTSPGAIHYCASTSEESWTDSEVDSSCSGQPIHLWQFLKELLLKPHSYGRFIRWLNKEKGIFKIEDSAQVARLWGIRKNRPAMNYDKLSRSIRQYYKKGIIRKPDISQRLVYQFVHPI
# Summary of the method: as §1
# ETV7 = target: T10, ETV7 (Homo sapiens, UniProt Q9Y603 1-341); settings: protein: recombinant; tags: N-terminal GST; dsDNA, one strand shown
# T10 sequence: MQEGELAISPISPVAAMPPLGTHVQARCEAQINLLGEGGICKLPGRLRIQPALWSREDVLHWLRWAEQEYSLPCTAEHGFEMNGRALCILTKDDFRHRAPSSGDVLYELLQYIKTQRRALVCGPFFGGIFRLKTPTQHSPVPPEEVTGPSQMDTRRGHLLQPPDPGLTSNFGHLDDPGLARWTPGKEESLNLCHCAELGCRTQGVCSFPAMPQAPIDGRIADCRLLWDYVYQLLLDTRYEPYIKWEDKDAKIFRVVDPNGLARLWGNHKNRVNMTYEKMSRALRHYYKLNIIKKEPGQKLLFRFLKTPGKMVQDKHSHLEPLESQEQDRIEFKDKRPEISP
# Summary of the method: as §1
# ELF5 = target: T11, ELF5 (Homo sapiens, UniProt Q9UKW6-2 1-255); settings: protein: recombinant; tags: N-terminal GST; dsDNA, one strand shown
# T11 sequence: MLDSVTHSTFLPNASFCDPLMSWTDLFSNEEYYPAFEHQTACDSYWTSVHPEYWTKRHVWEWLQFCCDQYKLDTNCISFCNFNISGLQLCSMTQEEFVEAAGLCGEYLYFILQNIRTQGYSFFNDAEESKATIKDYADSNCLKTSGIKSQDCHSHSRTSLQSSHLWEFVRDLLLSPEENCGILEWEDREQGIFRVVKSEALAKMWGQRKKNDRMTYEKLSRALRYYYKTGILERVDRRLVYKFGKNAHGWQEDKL
# Summary of the method: as §1
# ETV3 = target: T12, ETV3 (Homo sapiens, UniProt P41162-2 1-143); settings: protein: recombinant; tags: N-terminal GST; dsDNA, one strand shown
# T12 sequence: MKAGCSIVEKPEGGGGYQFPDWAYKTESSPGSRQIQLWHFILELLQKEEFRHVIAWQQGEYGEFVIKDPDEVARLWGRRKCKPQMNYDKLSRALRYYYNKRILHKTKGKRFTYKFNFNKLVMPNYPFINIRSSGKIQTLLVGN
# Summary of the method: as §1
# ETV6 = ETV6 (Homo sapiens, UniProt P41212 1-452); settings: protein: recombinant; tags: N-terminal GST; dsDNA, one strand shown
# Chain of ETV6 (P41212 whole entry): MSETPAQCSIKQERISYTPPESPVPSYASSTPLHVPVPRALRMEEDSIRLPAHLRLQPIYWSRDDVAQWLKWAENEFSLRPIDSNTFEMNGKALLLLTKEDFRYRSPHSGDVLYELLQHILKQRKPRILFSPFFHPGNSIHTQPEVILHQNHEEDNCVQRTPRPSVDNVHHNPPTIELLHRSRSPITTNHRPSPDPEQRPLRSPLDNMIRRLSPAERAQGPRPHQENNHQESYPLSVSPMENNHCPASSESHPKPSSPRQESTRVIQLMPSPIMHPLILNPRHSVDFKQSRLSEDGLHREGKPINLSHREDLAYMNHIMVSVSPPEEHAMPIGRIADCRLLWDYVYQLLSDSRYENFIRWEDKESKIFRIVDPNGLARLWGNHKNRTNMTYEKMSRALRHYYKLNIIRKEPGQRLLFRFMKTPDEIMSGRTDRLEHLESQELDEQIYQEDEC
# Summary of the method: as §1
sequence,measurement,setting,value
AATAAC,binding signal,FEV,"1.25 fold enrichment (6-mer frequency, TF over GST control)"
same,binding signal,ETV5,"1.3 fold enrichment (6-mer frequency, TF over GST control)"
same,binding signal,HSF1,"1.27 fold enrichment (6-mer frequency, TF over GST control)"
same,binding signal,SPIC,"1.42 fold enrichment (6-mer frequency, TF over GST control)"
same,binding signal,ELF4,"1.32 fold enrichment (6-mer frequency, TF over GST control)"
same,binding signal,ELK4,"1.13 fold enrichment (6-mer frequency, TF over GST control)"
same,binding signal,ETV2,"1.31 fold enrichment (6-mer frequency, TF over GST control)"
same,binding signal,ELF3,"1.25 fold enrichment (6-mer frequency, TF over GST control)"
same,binding signal,CRX,"1.32 fold enrichment (6-mer frequency, TF over GST control)"
same,binding signal,ETV1,"1.15 fold enrichment (6-mer frequency, TF over GST control)"
same,binding signal,ERF,"1.33 fold enrichment (6-mer frequency, TF over GST control)"
same,binding signal,ETV3L,"1.22 fold enrichment (6-mer frequency, TF over GST control)"
same,binding signal,ETS2,"1.27 fold enrichment (6-mer frequency, TF over GST control)"
same,binding signal,SPDEF,"1.21 fold enrichment (6-mer frequency, TF over GST control)"
same,binding signal,ETV7,"1.25 fold enrichment (6-mer frequency, TF over GST control)"
same,binding signal,ELF5,"1.31 fold enrichment (6-mer frequency, TF over GST control)"
same,binding signal,ETV3,"1.23 fold enrichment (6-mer frequency, TF over GST control)"
same,binding signal,ETV6,"1.36 fold enrichment (6-mer frequency, TF over GST control)"

# From publication PMC7862700, “An all-to-all approach to the identification of sequence-specific readers for epigenetic DNA modifications on cytosine”
